Hits are enriched below; roughly 3.5% of the tested compounds scored in any of these assays.
GPR151 ag: activators of human GPR151; AID 1508602; 650,000 tested, 1% active; activation, % at 11.2 µM; PathHunter beta-arrestin GPR151 cells, luminescence; in the data active means activation above about 4.9%;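 further: 0% = median of compound wells and 100% = cells with positive control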
MITF primary: blocks human microphthalmia-associated transcription factor | AlphaScreen MITF homodimerization, bead proximity signal | inhibition, % at 2.6 µM | 650,000 tested, 0.91% active | AID 1259374; in the data active means inhibition above about 50%;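 further: 0% = vehicle wells with protein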
FBW7 activator: human FBW7 E3 ligase activation, primary screen; Q969H0; 650,000 tested, 0.13% active; AlphaScreen FBW7–phospho-cyclin E peptide binding, activator screen; normalized activity (activation), % at 26.1 µM; in the data active means normalized activity above about 1.9%;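 further: purified mutant Fbw7 with reduced substrate affinity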
Target sequence (Q969H0 whole entry, looked up): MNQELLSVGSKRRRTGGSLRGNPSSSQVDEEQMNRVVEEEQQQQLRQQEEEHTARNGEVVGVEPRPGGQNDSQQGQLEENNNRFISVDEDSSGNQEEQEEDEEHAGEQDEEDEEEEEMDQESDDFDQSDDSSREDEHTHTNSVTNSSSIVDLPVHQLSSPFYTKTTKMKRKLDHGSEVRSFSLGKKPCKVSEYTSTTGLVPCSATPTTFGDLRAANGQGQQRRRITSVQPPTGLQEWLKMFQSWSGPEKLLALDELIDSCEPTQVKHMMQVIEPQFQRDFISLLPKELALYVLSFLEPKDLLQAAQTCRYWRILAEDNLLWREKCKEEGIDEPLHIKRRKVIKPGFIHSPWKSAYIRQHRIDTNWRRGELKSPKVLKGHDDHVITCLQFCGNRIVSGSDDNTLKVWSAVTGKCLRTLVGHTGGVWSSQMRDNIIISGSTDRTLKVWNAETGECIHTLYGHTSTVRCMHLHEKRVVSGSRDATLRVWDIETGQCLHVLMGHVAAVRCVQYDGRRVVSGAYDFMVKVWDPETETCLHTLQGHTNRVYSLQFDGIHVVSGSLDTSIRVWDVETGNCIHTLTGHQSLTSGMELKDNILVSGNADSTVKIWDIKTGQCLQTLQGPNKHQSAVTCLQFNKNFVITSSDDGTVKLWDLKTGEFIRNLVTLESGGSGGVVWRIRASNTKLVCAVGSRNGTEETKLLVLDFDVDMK
TEAD-YAP block: TEAD-YAP interaction inhibition; 640,000 tested, 1.4% active; HEK-TIYL cells, TEAD-Gal4/YAP UAS-luciferase luminescence; AID 1259422; inhibition, % at 9.12 µM; in the data active means inhibition above about 32%;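 further: 0% = median of test compound wells and 100% = reference inhibitor wells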
The depositor's hits bear a star.

What do the screens show for `O=C(NNc1ccc(C(F)(F)F)cc1[N+](=O)[O-])C(F)(F)F`?
GPR151 ag: 0.0; MITF primary: 22.7; FBW7 activator: 2.5*; TEAD-YAP block: 8.9

Results for CCOc1ccc(/C=C(\C#N)c2nc3ccccc3c(=O)[nH]2)cc1 ?
GPR151 ag: -1.9; MITF primary: -4.8; FBW7 activator: 0.1; TEAD-YAP block: -1.4

How did CCn1c(SCC(=O)Nc2cccc([N+](=O)[O-])c2)nnc1-c1ccccc1O do in these assays?
GPR151 ag: -0.1; MITF primary: -3.0; FBW7 activator: -0.1; TEAD-YAP block: 32.0*

Results for CCOc1ccc(Nc2nc(-c3cc(OC)c(OC)c(OC)c3)nc3ccccc23)cc1 ?
GPR151 ag: 0.3; MITF primary: 1.0; FBW7 activator: 0.0; TEAD-YAP block: 39.6*

What do the screens show for `O=C(Nc1nonc1-c1nc2ccccc2n1Cc1c(F)cccc1Cl)c1ccccc1Cl`?
GPR151 ag: 1.4; MITF primary: -7.7; FBW7 activator: -0.1; TEAD-YAP block: 65.0*

What do the screens show for `Cc1cnc(Nc2ccncc2)nc1NCCOc1ccccc1`?
GPR151 ag: -2.0; MITF primary: 1.6; FBW7 activator: 0.5; TEAD-YAP block: 2.3

How did CC(C)CC(=O)Nc1ccc(-c2nc3cccnc3s2)cc1 do in these assays?
GPR151 ag: -3.2; MITF primary: 15.6; FBW7 activator: 0.0; TEAD-YAP block: 53.8*

How did COc1cc(NC(=O)c2cncc(-c3cccc(C(C)=O)c3)c2)cc(OC)c1OC do in these assays?
GPR151 ag: -0.6; MITF primary: 1.0; FBW7 activator: 0.0; TEAD-YAP block: 59.3*

Results for Cc1ccc(C(C)C)c(OCC(O)CN2CCOCC2)c1 (stereo not given) ?
GPR151 ag: 0.4; MITF primary: -14.1; FBW7 activator: 0.0; TEAD-YAP block: 5.4

What do the screens show for `CCOc1ccc(C(=O)NC(CC(=O)O)c2ccc(Cl)cc2)cc1OCC` (stereo not given)?
GPR151 ag: -0.4; MITF primary: 17.1; FBW7 activator: 0.0; TEAD-YAP block: 7.7

Results for CCCN1C(=O)CC(C(=O)OC)C12CCN(Cc1nc3ccccc3n1C)CC2 (stereo not given) ?
GPR151 ag: 0.0; MITF primary: 3.3; FBW7 activator: 0.3; TEAD-YAP block: -10.6

How did COC(=O)COc1ccc(NC(=O)c2ccc(C(C)(C)C)cc2)cc1 do in these assays?
GPR151 ag: -0.9; MITF primary: -22.1; FBW7 activator: -0.2; TEAD-YAP block: 43.5*

What do the screens show for `CCOC(=O)CSc1nc2ccccc2[nH]1`?
GPR151 ag: 1.0; MITF primary: 13.6; FBW7 activator: 0.1; TEAD-YAP block: -5.7

Results for Cc1cnc(Nc2nc3ccccc3n2C)nc1Nc1ccc(N2CCOCC2)cc1 ?
GPR151 ag: -1.5; MITF primary: 18.3; FBW7 activator: -0.2; TEAD-YAP block: -28.3

What do the screens show for `CCCNc1nc(-c2ccc(OC)cc2)nc2c1ncn2-c1ccccc1`?
GPR151 ag: -0.2; MITF primary: 9.3; FBW7 activator: 0.4; TEAD-YAP block: -3.4

How did CCCNc1nc(Nc2ccc3ncccc3c2)ncc1C do in these assays?
GPR151 ag: -0.9; MITF primary: 2.6; FBW7 activator: 0.1; TEAD-YAP block: -6.5

Results for COc1cccc(S(=O)(=O)Nc2ccc3c(c2)OCCO3)c1 ?
GPR151 ag: 0.3; MITF primary: 1.2; FBW7 activator: -0.1; TEAD-YAP block: 32.7*

How did FC(F)(F)c1ccc(Nc2nc(Nc3ccc4c(c3)OCO4)c3[nH]cnc3n2)cc1 do in these assays?
GPR151 ag: -0.5; MITF primary: 7.9; FBW7 activator: 0.1; TEAD-YAP block: 1.2

Results for c1cc(N2CCOCC2)ccc1Nc1nc(Nc2ccc(N3CCOCC3)cc2)c2ncn(C3CCCCC3)c2n1 ?
GPR151 ag: -1.2; MITF primary: 52.1*; FBW7 activator: -0.2; TEAD-YAP block: 7.2

What do the screens show for `NC(CO)C(=O)NNCc1ccc(O)c(O)c1O` (stereo not given)?
GPR151 ag: 2.1; MITF primary: 88.2*; FBW7 activator: -0.1; TEAD-YAP block: -6.3

Results for COc1cc2c(-c3ccccc3Cl)nc3c(c(C)nn3-c3ccccc3)c2cc1OC ?
GPR151 ag: 0.5; MITF primary: 13.7; FBW7 activator: 0.4; TEAD-YAP block: 40.1*

What do the screens show for `CCOC(=O)C1CCN(c2c(NCc3ccc(Cl)cc3)c(=O)c2=O)CC1`?
GPR151 ag: -0.6; MITF primary: 0.7; FBW7 activator: -0.1; TEAD-YAP block: 66.6*

Results for CC(Oc1ccccc1)C(=O)Nc1ccc(F)c(Cl)c1 (stereo not given) ?
GPR151 ag: 0.7; MITF primary: 0.8; FBW7 activator: 0.2; TEAD-YAP block: 0.2

How did O=C(NCCCn1ccnc1)c1nn2c(C(F)(F)F)cc(-c3ccco3)nc2c1Br do in these assays?
GPR151 ag: -0.8; MITF primary: -8.5; FBW7 activator: 0.1; TEAD-YAP block: 6.3

Results for CC(=O)Nc1ccc(Nc2nc(-c3cccc(N)c3)nc3c2ncn3-c2ccsc2)cc1 ?
GPR151 ag: 3.0; MITF primary: -1.7; FBW7 activator: 0.0; TEAD-YAP block: 42.8*

What do the screens show for `O=C(CSc1cccc2cccnc12)N/N=C/c1c(O)ccc2ccccc12`?
GPR151 ag: 0.1; MITF primary: 12.1; FBW7 activator: -0.3; TEAD-YAP block: 34.3*

How did CN1CCC(=C2c3ccccc3Sc3ccccc32)CC1 do in these assays?
GPR151 ag: 2.0; MITF primary: -3.5; FBW7 activator: 0.0; TEAD-YAP block: 6.3

What do the screens show for `O=C(O)c1cc(N2C(=O)/C(=C\c3ccco3)SC2=S)ccc1O`?
GPR151 ag: 1.0; MITF primary: 81.2*; FBW7 activator: -0.2; TEAD-YAP block: -2.7

How did COc1ccc(N2C(C(C)=O)=NN(c3ccc(Cl)cc3)C2c2ccc(OCc3c(Cl)cccc3Cl)c(OC)c2)cc1 (stereo not given) do in these assays?
GPR151 ag: -0.4; MITF primary: 7.3; FBW7 activator: 0.1; TEAD-YAP block: -0.6

Results for CCOC(=O)c1cnn(-c2nc3ccccc3s2)c1CNC(C)c1csc(C)n1 (stereo not given) ?
GPR151 ag: 1.1; MITF primary: 4.0; FBW7 activator: -0.1; TEAD-YAP block: 4.8

What do the screens show for `COc1cccc(-c2cnc(NCc3cccc(Cl)c3)n2C)c1`?
GPR151 ag: -1.0; MITF primary: 23.8; FBW7 activator: 0.4; TEAD-YAP block: 40.9*

Results for CC(=O)Oc1ccc2c(C)c(Cc3ccccc3)c(=O)oc2c1C ?
GPR151 ag: -1.0; MITF primary: -2.5; FBW7 activator: 0.0; TEAD-YAP block: -2.0

What do the screens show for `COc1cccc(NC(=O)Cn2c(C)cc(=O)c3ccccc32)c1`?
GPR151 ag: -0.4; MITF primary: 13.5; FBW7 activator: 0.3; TEAD-YAP block: 53.6*

What do the screens show for `COc1ccc(S(=O)(=O)NCCNc2nc(C)cc(N(C)C)n2)c(OC)c1`?
GPR151 ag: -2.3; MITF primary: 8.8; FBW7 activator: 0.4; TEAD-YAP block: 32.3*

How did CC(=O)Nc1ccccc1NC(=O)C/C(C)=N/NC(=O)c1ccncc1 do in these assays?
GPR151 ag: 0.6; MITF primary: 6.1; FBW7 activator: 0.1; TEAD-YAP block: -5.2

What do the screens show for `COc1ccc(-c2cncc3ccc(C(=O)NCc4ccccc4OC)nc23)cc1`?
GPR151 ag: 0.1; MITF primary: 12.2; FBW7 activator: -0.1; TEAD-YAP block: 49.6*

How did C(=C\c1ccc2ccccc2n1)/c1cccnc1 do in these assays?
GPR151 ag: -8.4; MITF primary: -30.4; FBW7 activator: -0.6; TEAD-YAP block: 77.3*

Bioassay records (PubChem BioAssay)
